NS1 function inh: influenza NS1 inhibition; actives 0.4% (n = 270,000); AID 2326; Potency, µM (highest dose often 46.1 µM), for inactives: at the top dose activity, positive = more growth; calls by dose curve; also: actives are rising curves; nearly all actives have a fitted effect of over 50% in size
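In this qHTS, NS1 from influenza A is expressed in budding yeast, where it slows growth. Cells are switched from glucose to 2% galactose medium (pH 6.0, -URA), treated with compound, and growth recovery is read at OD600.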
LmPK inhibitor: inhibitors of Leishmania mexicana pyruvate kinase; Q27686; purified LmPK, Kinase-Glo ATP luminescence, 1 h; Potency, µM (top dose mostly 57.5 µM), inactives show at the highest dose activity change, negative = inhibition, hits mostly inhibitors; actives 0.37% (n = 290,000); AID 1721; also: % is scaled to controls: 0 for no effect and ±100 for the full control effect
Target sequence (Q27686 whole entry, looked up): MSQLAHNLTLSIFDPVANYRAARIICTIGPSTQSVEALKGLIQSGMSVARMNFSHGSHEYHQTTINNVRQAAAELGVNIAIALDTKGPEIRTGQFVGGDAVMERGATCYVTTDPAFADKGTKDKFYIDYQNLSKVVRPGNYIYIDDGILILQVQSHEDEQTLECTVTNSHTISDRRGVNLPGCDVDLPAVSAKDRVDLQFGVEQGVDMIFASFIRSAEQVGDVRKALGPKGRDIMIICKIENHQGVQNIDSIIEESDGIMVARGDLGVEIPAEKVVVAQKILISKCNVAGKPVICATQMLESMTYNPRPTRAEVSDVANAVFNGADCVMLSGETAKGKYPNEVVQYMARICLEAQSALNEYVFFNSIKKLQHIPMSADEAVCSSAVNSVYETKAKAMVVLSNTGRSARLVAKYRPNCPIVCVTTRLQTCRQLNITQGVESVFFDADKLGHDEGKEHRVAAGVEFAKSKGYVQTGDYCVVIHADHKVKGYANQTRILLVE
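qHTS format; LmPK 0.1 nM; substrates PEP 0.5 mM and ADP 0.1 mM. One-hour room-temperature incubation, then coupled luciferase luminescence; 0.5 nM enzyme wells mark activation.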
RE007 growth inh: less growth of the S. pombe RE007 Vpr strain; actives 0.21% (n = 360,000); Potency, µM (doses to about 92.2 µM), for inactives: at the top dose activity change, negative = less growth, usual class: inhibitors; S. pombe RE007 Vpr strain, BacTiter-Glo ATP luminescence, 24 h; AID 651644; active = well fitted falling curve with a large enough effect; inconclusive = small, poorly fitted or top-dose-only effect; inactive = no such curve, though single readings can be large or run the other way; also: % is scaled to controls: 0 for no effect and ±100 for the full control effect; nearly all actives have a fitted effect of over 50% in size
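Fission yeast strain RE007, carrying one chromosomally integrated HIV-1 vpr copy, was seeded at OD 0.01 in PMG+AL medium with 23 nL pinned compound. After 24 h at 30 °C and 99% humidity, viability was read by BacTiter-Glo luminescence.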
Tb PYK inh: blocks Trypanosoma brucei pyruvate kinase; Q57TT1; TbPYK enzyme, Kinase-Glo Plus ATP luminescence, 45 min; Potency, µM (series often up to 76.8 µM), without a hit: at the highest dose activity, negative = inhibition, most hits filed as inhibitors; actives 0.12% (n = 410,000); also: % is scaled to controls: 0 for no effect and ±100 for the full control effect; nearly all actives have a fitted effect of over 50% in size
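TbPYK + substrate in 50 mM TEA pH 7.2, 100 mM KCl, 10 mM MgCl2, 0.05% BSA, 0.01% Tween-20; cpd pinned; ADP 130 uM final; 45 min RT; Kinase-Glo Plus 10 min; luminescence endpoint.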
* = called active by the depositor; ? = inconclusive; · = no result shown; [ ] = another dose, or the depositor's remark. An excerpt weighted towards active compounds, which were near 0.77% of everything screened. Unless noted, calls follow the shape of the dose curve; as a rule, active = well fitted curve in the direction sought with a large enough effect; inconclusive = small, poorly fitted or top-dose-only effect, or another doubt; inactive = no such curve, though single readings can be large; an effect the other way counts as inactive or inconclusive. Potency is read from the fitted curve at half-maximal effect.

SMILES	NS1 function inh	LmPK inhibitor	RE007 growth inh	Tb PYK inh
COc1ccc(C(=O)CCN2CCc3cc(OC)c(OC)cc3C2)cc1	-31.6%	0.5%	25.1µM*	-8.7%
Cc1ccc2nc(SCCCCOc3ccccc3)[nH]c2c1	-43.8%	1.3%	56.2µM*	1.3%
CCCCN1CSC(=S)N(Cc2ccccc2)C1	-33.9%	·	·	·
COc1ccc(N2C(=O)CC(N3CCC(c4nc5ccccc5[nH]4)CC3)C2=O)cc1 (stereo unspecified)	-117.0%	-10.6%	39.8µM*	2.1%
Cc1nn(C)c(=O)n1-c1ccc(OCc2ccccc2)cc1	-7.9%	14.1µM*	-9.7%	-16.9%
Nc1nc(SCc2ccc([N+](=O)[O-])cc2)c2ncn([C@@H]3O[C@H](CO)[C@H](O)[C@H]3O)c2n1	-2.7%	·	·	·
O=C1CC(N2CCC(c3nc4ccccc4[nH]3)CC2)C(=O)N1c1ccccc1F (stereo unspecified)	-80.4%	0.9%	35.5µM*	3.6%
c1ccc(C2=NNC(=NCc3ccc4c(c3)OCO4)SC2)cc1	10.4%	-1.3%	6.3%	-9.4%
O=C1N/C(=C\c2ccc(O)cc2)C(=O)c2ccccc21	9.7%	10µM*	-26.5%	?
O=c1c2cc(C(F)(F)F)ccc2sn1-c1ccccc1	·	·	8.91µM*	7.08µM*
N#Cc1cccc(N=c2ssnc2Cl)c1	·	-23.3%	-24.3%	17.8µM*
CN(C)c1ccc(/C=C/c2nc3ccccc3s2)cc1	0.7%	-19.2%	?	-12.1%
COc1cc(OC)c(C2CC(=O)N3CN(C)CSC3=C2C#N)cc1OC (stereo unspecified)	-49.6%	?	-7.7%	?
NC(=O)c1ccccc1N/C=C/C(=O)c1ccc(F)cc1	-146.3%	8.91µM*	·	-15.0%
Cc1ccc2c(c1)CC1(CN2C)C(=O)NC(=O)N(c2cc(C)ccc2C)C1=O (stereo unspecified)	17.0%	3.9%	-3.3%	1.6%
O=C(Nc1ccccn1)c1ccc2c(c1)OCO2	·	14.1µM*	-16.2%	-22.5%
COc1ccccc1NC(=O)CCCCCN1C(=O)c2cccc([N+](=O)[O-])c2C1=O	-1.4%	0.2%	-4.4%	1.1%
COc1cc(SC)ccc1C(=O)Nc1nc2ccccc2[nH]1	-22.2%	-21.8%	3.98µM*	?
O=C(Nc1ccc(Cl)cn1)c1ccccc1F	-18.4%	22.4µM*	-8.1%	-7.5%
COC(=O)c1ccccc1NC(=O)CSc1cc(-c2ccccc2)nc(C)n1	·	·	·	2.1%
COc1ccc(CC(=O)Nc2ccc(-c3nc4ccccc4s3)cc2Cl)cc1	·	·	·	1.3%
Cc1cc(C)cc(N2C(=O)C=CC2=O)c1	·	·	3.16µM*	12.6µM*
Cc1ccc(-c2n[nH]c(=S)n2Cc2ccccc2)cc1	-3.1%	12.6µM*	-4.5%	?
Nc1cccc(C2=Nc3cccc4cccc(c34)N2)c1	13.0%	-17.1%	-14.8%	-12.9%
Cc1cc(C(=O)COc2cccnc2[N+](=O)[O-])c(C)n1-c1ccccc1	8.1%	-1.5%	3.5%	0.6%
SMILES	NS1 function inh	LmPK inhibitor	RE007 growth inh	Tb PYK inh
O=C(Nc1ccc(Cl)cc1Cl)c1cccc(N2C(=O)C=CC2=O)c1	-73.5%	12.2%	1.26µM*	?
Cc1ccc(/C=C/C(=O)N2CCc3ccccc32)o1	-9.4%	?	-90.4%	20µM*
CN1CC[C@H](c2c(O)cc(O)c3c(=O)cc(-c4ccccc4Cl)oc23)[C@@H](O)C1	·	·	·	2.5%
C=CCN=C1NN=C(c2ccc3c(c2)OCCO3)CS1	·	10µM*	0.2%	-14.6%
Cn1nccc1-c1cc(Cl)cc(Cl)c1O	-8.7%	-3.0%	?	-3.7%
S=c1[nH]nc(COc2ccccc2)n1C1CCCCC1	8.1%	12.6µM*	13.9%	?
Fc1ccccc1-c1nc(-c2ccncc2)no1	-7.5%	?	?	-14.7%
O=C(c1ccncc1)N1CCC[C@@]2(CCN(c3cccc(-c4ccccc4)c3)C2)C1	·	·	·	-9.7%
CN(C)C(=O)Oc1ccc(OCc2nc3ccccc3[nH]2)cc1	-4.4%	7.08µM*	?	?
COc1ccccc1OCc1n[nH]c(=S)n1Cc1ccccc1	·	-1.0%	13.5%	3.98µM*
Nc1nc(-c2cccc(Br)c2)cs1	-188.7%	-4.4%	14.1µM*	-0.1%
CCOC(=O)c1cc(S(=O)(=O)NCc2ccc(OC)cc2)[nH]n1	·	·	·	-10.7%
CCNC1=C(Cl)C(=O)c2ccccc2C1=O	?	18.7%	15.8µM*	-3.8%
Cc1ccc(O)c(-c2cc3ccccc3[nH]2)c1	-30.9%	-3.8%	35.5µM*	6.1%
Cc1nc(-c2ccccc2)sc1C1(C)CC(c2c(Cl)cccc2Cl)=NO1 (stereo unspecified)	?	0.3%	-15.1%	4.0%
COC(=O)c1nn(-c2ccc(-c3ccccc3)cc2)cc1O	-23.1%	15.8µM*	-12.3%	-16.8%
O=C(N/N=C/c1ccc(N2CCOCC2)o1)c1cccc([N+](=O)[O-])c1	?	-2.9%	3.0%	12.6µM*
O=C(Nc1ccc(-c2nc3ccccc3[nH]2)cc1)c1ccc2c(c1)OCO2	17.9%	0.3%	-17.7%	3.5%
CC(C)(C)C1=CC(=O)C(=O)C(C(C)(C)C)=C1	-19.2%	14.1µM*	12.5%	8.91µM*
O=C(Nc1cc([N+](=O)[O-])ccc1C(=O)NCCN1CCOCC1)c1ccccc1	3.3%	-10.3%	3.4%	-12.2%
N/C(=N\OC(=O)C1CCCCC1)c1ccccn1	-0.3%	14.1µM*	-27.5%	-27.0%
O=[N+]([O-])c1ccc(S(=O)(=O)c2cccc(C(F)(F)F)c2)nc1	·	·	39.8µM*	1.7%
Oc1c(N=Nc2ccccn2)ccc2ccccc12	-176.8%	12.6µM*	17.8µM*	?
CCCCCCCCCCCCCCCCCCNC(=O)OC1CCN(C(=O)OC[C@H](COC(=O)N(Cc2cccc[n+]2CC)C(=O)c2ccccc2OC)OC)CC1	·	·	·	2.9%
CCCc1ccc(C(=O)O/N=C(\N)c2ccccn2)cc1	-105.5%	15.8µM*	?	?
SMILES	NS1 function inh	LmPK inhibitor	RE007 growth inh	Tb PYK inh
O=C(O)c1cc[c]([Hg][Cl])cc1	-59.2%	·	?	17.8µM*
O=C(/C=C\Nc1cccc(F)c1)c1cccs1	-20.2%	?	?	-6.7%
Fc1ccccc1-c1nc(-c2ccccc2)no1	3.9%	11.2µM*	?	-11.8%
COc1ccc(/C=C/C(=O)O/N=C(\N)c2ccccn2)cc1OC	·	·	-19.7%	1.7%
Cc1cc(NC(=O)CN2CCN(c3cccc(Cl)c3)CC2)no1	·	-4.0%	17.9%	-3.8%
Cc1cccc(NC(=O)Cn2cc(C(=O)c3ccccc3)c3ccccc32)c1C	·	·	·	1.9%
O=C(O)c1cccc(N2C(=O)C=CC2=O)c1	·	·	0.0%	?
Nc1nc2ccccc2n1C(=O)c1ccc(F)cc1	-1.2%	25.1µM*	-13.0%	-9.8%
O=C1CC(Sc2nnc(-c3ccccc3O)o2)C(=O)N1c1ccccc1 (stereo unspecified)	-255.7%	-3.0%	50.1µM*	-8.0%
O=C(O)c1ccc(-c2nnc(-c3ccc([N+](=O)[O-])cc3)o2)cc1	18.5%	1.5%	5.8%	2.6%
COc1ccc(Cl)cc1-c1n[nH]c(=S)n1C	12.0%	-17.3%	-2.4%	?
COc1ccc(-c2cc([C@H]3[C@@H]4C=CCC[C@@]4(C)C(=O)N3Cc3ccccc3)ccc2F)cc1OC	14.0%	3.9%	20.5%	-2.6%
Cc1ccccc1C(=O)Nc1ccc2nc(SCC(=O)N3CCc4ccccc43)sc2c1	·	·	·	-0.6%
Oc1ccc(-c2nc3ccccc3s2)cc1	-39.8%	15.8µM*	?	-10.4%
O=C(O)c1cccnc1SC1CC(=O)N(c2ccccc2)C1=O (stereo unspecified)	1.8%	0.9%	4.5%	1.5%

Bioassay records (PubChem)
